Experimental data: ChEMBL document CHEMBL1961873, “Compounds: GSK PKIS; Assays: Nanosyn kinase panel” (2012)

How the values were obtained:
[1] = biological target: Ribosomal protein S6 kinase alpha-6 (Homo sapiens) (UniProt Q9UK32); settings: at 1 µM;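 further: each value is a mean inhibition of RSK4 from a GSK PKIS panel screen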
[2] = biological target: T1, Serine/threonine-protein kinase Sgk1 (Homo sapiens) (UniProt O00141); settings: at 0.1 µM
T1 sequence (whole entry): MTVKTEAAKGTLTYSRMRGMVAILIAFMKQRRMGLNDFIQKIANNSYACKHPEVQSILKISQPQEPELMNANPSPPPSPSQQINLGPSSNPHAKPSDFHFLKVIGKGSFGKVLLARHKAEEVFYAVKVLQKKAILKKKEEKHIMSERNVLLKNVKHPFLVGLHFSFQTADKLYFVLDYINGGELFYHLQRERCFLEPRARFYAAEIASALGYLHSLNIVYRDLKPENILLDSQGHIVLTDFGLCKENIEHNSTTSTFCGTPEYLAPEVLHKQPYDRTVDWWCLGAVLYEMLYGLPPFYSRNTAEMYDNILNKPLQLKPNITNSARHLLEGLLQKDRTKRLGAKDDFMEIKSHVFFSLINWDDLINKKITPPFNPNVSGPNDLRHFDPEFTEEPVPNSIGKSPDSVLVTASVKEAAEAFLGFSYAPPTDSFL

[3] = biological target: T1, Serine/threonine-protein kinase Sgk1 (Homo sapiens); settings: at 1 µM
[4] = biological target: T2, Serine/threonine-protein kinase Sgk2 (Homo sapiens) (UniProt Q9HBY8); settings: at 0.1 µM
T2 sequence (whole entry): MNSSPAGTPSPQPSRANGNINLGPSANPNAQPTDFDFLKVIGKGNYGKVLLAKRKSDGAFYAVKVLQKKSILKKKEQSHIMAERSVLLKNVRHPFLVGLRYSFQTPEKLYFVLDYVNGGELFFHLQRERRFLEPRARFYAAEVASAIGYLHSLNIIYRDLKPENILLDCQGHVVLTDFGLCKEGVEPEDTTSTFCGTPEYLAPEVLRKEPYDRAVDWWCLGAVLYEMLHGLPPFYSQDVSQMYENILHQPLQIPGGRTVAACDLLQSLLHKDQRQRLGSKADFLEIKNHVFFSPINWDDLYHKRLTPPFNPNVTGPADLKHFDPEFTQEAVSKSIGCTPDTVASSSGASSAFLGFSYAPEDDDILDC

[5] = biological target: T2, Serine/threonine-protein kinase Sgk2 (Homo sapiens); settings: at 1 µM
[6] = biological target: T3, Serine/threonine-protein kinase Sgk3 (Homo sapiens) (UniProt Q96BR1); settings: at 0.1 µM
T3 sequence (whole entry): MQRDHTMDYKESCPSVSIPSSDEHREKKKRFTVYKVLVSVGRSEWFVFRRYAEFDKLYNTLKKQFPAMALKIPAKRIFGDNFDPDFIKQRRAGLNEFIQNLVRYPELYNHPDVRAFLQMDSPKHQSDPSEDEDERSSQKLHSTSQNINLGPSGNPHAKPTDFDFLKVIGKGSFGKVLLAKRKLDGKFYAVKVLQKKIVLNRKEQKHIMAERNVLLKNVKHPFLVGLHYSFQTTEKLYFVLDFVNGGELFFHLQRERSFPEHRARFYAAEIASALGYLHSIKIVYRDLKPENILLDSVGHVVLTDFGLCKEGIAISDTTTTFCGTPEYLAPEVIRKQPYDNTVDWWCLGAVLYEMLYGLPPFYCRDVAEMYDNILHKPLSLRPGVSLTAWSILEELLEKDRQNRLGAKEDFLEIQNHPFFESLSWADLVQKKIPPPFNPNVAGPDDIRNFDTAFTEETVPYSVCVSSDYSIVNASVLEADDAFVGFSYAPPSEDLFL

[7] = biological target: T3, Serine/threonine-protein kinase Sgk3 (Homo sapiens); settings: at 1 µM
[8] = biological target: 5'-AMP-activated protein kinase catalytic subunit alpha-1 (Homo sapiens) (UniProt Q13131); settings: at 0.1 µM
Sequence of 5'-AMP-activated protein kinase catalytic subunit alpha-1 (Homo sapiens) (Q13131 whole entry, looked up): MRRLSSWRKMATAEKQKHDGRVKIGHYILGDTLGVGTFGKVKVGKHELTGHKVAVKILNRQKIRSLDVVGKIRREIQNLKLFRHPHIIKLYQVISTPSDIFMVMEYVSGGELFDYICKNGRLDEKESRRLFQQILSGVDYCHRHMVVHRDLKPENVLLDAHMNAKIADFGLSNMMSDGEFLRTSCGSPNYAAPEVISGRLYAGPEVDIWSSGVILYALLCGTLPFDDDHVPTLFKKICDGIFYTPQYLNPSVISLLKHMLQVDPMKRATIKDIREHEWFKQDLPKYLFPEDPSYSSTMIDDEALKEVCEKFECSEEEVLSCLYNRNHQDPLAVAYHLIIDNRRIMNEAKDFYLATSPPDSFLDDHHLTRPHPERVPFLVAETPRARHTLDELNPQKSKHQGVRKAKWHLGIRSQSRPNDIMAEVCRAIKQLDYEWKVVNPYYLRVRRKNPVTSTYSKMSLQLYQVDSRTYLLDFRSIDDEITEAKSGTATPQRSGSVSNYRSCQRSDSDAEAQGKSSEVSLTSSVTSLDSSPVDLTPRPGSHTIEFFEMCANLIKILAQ

[9] = biological target: 5'-AMP-activated protein kinase catalytic subunit alpha-1 (Homo sapiens) (UniProt Q13131); settings: at 1 µM
[10] = biological target: 5'-AMP-activated protein kinase catalytic subunit alpha-2 (Homo sapiens) (UniProt P54646); settings: at 0.1 µM
Sequence of 5'-AMP-activated protein kinase catalytic subunit alpha-2 (Homo sapiens) (P54646 whole entry, looked up): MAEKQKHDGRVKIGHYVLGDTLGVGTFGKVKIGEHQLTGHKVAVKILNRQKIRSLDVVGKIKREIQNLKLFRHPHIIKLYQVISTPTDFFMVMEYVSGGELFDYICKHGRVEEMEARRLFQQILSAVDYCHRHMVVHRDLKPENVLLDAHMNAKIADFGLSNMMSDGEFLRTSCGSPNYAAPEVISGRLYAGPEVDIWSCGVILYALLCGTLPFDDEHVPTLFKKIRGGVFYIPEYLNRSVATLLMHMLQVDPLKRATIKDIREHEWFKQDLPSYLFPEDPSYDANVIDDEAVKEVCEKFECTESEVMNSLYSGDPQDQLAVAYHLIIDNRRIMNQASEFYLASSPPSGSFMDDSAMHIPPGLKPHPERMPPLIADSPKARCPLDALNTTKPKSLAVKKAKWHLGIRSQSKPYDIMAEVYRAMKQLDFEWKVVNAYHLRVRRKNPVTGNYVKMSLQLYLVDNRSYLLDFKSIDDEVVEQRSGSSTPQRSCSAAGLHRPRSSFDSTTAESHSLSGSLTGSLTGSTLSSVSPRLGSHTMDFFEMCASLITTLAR

[11] = biological target: 5'-AMP-activated protein kinase catalytic subunit alpha-2 (Homo sapiens) (UniProt P54646); settings: at 1 µM
[12] = biological target: T4, NUAK family SNF1-like kinase 1 (Homo sapiens) (UniProt O60285); settings: at 0.1 µM
T4 sequence (whole entry): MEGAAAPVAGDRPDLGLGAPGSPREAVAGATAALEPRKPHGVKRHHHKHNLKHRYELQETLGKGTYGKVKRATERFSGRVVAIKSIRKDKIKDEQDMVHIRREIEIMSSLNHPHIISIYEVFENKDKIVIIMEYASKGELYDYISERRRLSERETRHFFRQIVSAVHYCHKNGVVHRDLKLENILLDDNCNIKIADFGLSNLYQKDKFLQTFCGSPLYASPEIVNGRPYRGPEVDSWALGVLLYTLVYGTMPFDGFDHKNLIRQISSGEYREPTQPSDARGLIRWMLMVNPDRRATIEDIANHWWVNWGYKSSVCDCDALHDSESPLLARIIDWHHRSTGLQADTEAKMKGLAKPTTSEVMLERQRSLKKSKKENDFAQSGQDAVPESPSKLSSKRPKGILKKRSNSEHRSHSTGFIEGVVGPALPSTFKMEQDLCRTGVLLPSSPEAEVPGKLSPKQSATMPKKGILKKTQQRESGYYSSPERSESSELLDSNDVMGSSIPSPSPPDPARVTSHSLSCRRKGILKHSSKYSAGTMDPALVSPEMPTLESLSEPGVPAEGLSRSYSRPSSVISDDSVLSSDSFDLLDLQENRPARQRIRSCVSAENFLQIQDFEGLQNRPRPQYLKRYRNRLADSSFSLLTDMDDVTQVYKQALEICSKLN

[13] = biological target: T4, NUAK family SNF1-like kinase 1 (Homo sapiens); settings: at 1 µM
[14] = biological target: T5, Serine/threonine-protein kinase BRSK1 (Homo sapiens) (UniProt Q8TDC3); settings: at 0.1 µM
T5 sequence (whole entry): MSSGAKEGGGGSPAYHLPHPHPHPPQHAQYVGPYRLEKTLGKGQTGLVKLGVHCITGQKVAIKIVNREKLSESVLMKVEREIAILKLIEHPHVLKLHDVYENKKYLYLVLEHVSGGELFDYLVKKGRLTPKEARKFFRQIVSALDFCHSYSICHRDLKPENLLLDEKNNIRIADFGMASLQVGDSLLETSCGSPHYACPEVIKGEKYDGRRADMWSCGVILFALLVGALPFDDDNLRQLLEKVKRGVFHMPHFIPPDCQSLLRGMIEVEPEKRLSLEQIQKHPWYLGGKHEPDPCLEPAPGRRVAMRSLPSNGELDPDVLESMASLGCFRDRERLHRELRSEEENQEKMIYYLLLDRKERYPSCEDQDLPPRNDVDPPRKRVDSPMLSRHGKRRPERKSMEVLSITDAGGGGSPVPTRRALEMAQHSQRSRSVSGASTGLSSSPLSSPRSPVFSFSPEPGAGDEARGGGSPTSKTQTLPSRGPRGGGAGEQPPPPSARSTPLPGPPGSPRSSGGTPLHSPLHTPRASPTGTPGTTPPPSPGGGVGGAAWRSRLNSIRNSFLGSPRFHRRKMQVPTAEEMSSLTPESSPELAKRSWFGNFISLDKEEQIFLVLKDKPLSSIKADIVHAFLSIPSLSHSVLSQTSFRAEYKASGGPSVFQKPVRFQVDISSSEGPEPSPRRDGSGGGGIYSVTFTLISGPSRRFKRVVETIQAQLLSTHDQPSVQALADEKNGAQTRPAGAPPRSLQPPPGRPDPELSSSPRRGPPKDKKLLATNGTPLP

[15] = biological target: T5, Serine/threonine-protein kinase BRSK1 (Homo sapiens); settings: at 1 µM
[16] = biological target: T6, Serine/threonine-protein kinase BRSK2 (Homo sapiens) (UniProt Q8IWQ3); settings: at 0.1 µM
T6 sequence (whole entry): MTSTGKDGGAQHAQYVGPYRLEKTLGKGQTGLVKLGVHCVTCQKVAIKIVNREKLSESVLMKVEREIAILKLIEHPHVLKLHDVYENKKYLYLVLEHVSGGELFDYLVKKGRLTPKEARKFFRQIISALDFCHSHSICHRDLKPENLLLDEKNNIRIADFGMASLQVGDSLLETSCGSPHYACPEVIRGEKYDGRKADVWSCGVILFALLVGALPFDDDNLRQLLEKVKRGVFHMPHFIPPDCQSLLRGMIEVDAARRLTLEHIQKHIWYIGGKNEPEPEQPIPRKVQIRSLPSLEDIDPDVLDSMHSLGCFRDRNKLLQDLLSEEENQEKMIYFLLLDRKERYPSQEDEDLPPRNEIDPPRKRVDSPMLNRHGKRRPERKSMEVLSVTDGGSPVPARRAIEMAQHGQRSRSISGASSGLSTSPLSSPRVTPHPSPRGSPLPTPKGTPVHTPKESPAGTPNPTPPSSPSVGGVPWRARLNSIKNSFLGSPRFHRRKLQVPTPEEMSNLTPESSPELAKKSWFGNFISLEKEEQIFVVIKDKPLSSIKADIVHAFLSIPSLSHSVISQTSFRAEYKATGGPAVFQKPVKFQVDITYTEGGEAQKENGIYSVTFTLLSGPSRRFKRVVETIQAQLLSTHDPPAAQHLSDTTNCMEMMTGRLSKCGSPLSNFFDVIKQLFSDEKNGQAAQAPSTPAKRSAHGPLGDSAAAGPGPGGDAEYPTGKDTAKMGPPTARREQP

[17] = biological target: T6, Serine/threonine-protein kinase BRSK2 (Homo sapiens); settings: at 1 µM
[18] = biological target: Calcium/calmodulin-dependent protein kinase type 1D (Homo sapiens) (UniProt Q8IU85); settings: at 0.1 µM
Sequence of Calcium/calmodulin-dependent protein kinase type 1D (Homo sapiens) (Q8IU85 whole entry, looked up): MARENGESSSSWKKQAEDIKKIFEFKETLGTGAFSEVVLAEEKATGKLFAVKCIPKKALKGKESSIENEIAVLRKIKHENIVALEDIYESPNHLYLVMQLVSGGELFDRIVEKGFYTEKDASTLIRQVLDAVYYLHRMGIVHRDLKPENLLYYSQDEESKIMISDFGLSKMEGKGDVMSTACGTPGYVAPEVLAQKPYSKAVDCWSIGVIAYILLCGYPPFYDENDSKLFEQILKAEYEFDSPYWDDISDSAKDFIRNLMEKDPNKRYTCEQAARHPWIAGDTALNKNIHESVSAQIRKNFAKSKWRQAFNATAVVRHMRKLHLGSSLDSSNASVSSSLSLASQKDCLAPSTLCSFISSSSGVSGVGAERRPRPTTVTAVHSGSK

[19] = biological target: Calcium/calmodulin-dependent protein kinase type 1D (Homo sapiens) (UniProt Q8IU85); settings: at 1 µM
[20] = biological target: Calcium/calmodulin-dependent protein kinase type II subunit alpha (Homo sapiens) (UniProt Q9UQM7); settings: at 0.1 µM;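 further: reported values are averages (mean inhibition of CAMK2A)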
Sequence of Calcium/calmodulin-dependent protein kinase type II subunit alpha (Homo sapiens) (Q9UQM7 whole entry): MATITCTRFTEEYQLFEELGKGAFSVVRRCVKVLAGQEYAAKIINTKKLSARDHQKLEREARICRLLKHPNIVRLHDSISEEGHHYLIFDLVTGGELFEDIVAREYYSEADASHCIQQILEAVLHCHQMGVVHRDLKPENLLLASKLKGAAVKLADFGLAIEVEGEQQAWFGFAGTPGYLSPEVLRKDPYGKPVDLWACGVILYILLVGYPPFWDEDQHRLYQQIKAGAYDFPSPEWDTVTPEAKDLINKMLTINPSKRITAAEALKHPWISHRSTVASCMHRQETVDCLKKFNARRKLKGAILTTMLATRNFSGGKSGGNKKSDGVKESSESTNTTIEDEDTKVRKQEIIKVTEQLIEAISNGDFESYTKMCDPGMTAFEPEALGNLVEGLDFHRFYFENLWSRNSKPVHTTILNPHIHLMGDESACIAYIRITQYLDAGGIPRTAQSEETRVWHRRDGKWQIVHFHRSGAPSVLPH

Sequence of Ribosomal protein S6 kinase alpha-6 (Homo sapiens) (Q9UK32 whole entry): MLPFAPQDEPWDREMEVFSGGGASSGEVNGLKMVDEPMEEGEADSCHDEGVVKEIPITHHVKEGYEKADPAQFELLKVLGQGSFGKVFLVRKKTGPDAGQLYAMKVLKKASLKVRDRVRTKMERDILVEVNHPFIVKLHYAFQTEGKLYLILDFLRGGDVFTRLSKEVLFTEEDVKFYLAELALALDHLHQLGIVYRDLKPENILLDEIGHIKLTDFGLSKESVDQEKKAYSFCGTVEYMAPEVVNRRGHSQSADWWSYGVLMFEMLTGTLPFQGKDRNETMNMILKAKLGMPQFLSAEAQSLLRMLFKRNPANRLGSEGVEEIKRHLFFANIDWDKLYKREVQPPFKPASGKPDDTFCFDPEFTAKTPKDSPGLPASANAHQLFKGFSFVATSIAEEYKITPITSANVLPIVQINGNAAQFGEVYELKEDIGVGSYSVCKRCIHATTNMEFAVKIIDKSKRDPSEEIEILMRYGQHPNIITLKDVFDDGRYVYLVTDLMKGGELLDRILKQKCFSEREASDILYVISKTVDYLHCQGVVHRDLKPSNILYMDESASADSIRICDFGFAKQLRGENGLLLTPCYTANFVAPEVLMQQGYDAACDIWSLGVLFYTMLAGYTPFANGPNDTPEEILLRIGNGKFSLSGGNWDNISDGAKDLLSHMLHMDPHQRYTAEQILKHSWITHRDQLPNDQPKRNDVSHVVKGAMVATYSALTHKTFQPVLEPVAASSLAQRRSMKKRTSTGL

Compound	inhibition [1] [%]	inhibition [2] [%]	inhibition [3] [%]	inhibition [4] [%]	inhibition [5] [%]	inhibition [6] [%]	inhibition [7] [%]	inhibition [8] [%]	inhibition [9] [%]	inhibition [10] [%]	inhibition [11] [%]	inhibition [12] [%]	inhibition [13] [%]	inhibition [14] [%]	inhibition [15] [%]	inhibition [16] [%]	inhibition [17] [%]	inhibition [18] [%]	inhibition [19] [%]	inhibition [20] [%]
Cc1nnc(-c2ccc(C)c(-c3ccc(C(=O)NCc4ccc(Cl)cc4)cc3)c2)o1	2.38	5.07	3.26	2.67	6.19	1.38	5.66	2.95	3.4	3.74	3.56	1	4.79	-2.13	-2.87	1.17	2.51	-1.49	0.04	2.6
COC(=O)Nc1nc2ccc(Sc3ccc(NC(=O)Nc4cc(C(F)(F)F)ccc4F)cc3)cc2[nH]1	0.24	0.54	4.52	0.41	0.74	-0.29	0.03	0.86	0.23	-4.11	1.29	3.62	-4.85	-1.14	0.16	-0.46	1.01	0.9	0.37	3
CN1CCN(CCCNc2nc3ccc(Oc4ccc(NC(=O)Nc5cc(C(F)(F)F)ccc5F)cc4)cc3[nH]2)CC1	-0.1	4.51	5.49	0.79	1.09	3.14	0.75	1.09	-0.25	2.94	3.1	0.88	4.39	2.48	2.58	1.15	0.19	2.28	4.38	3.27
Cc1ccc(NC(=O)c2ccoc2)cc1-c1ccc(C(=O)NCC2CC2)cc1	-0.14	0.63	0.73	2.95	-0.89	7.71	3.98	0.17	1.06	-0.17	1.09	-0.47	-0.78	0	0.43	1.99	0.95	-0.63	-1.53	1.08
CN(C)CCOc1ccc(-c2cc(-c3ccc4c(c3)CCC4=NO)c(-c3ccncc3)o2)cc1	-1.99	1.28	0.73	-2.26	2.64	1.69	-4.66	-1.39	-0.8	0.73	0.01	0.84	-0.24	-0.05	-0.95	-0.42	1.46	-0.88	1.79	-1.08
c1ccc(-c2n[nH]cc2-c2ccnc(-c3ccc(OCCN4CCOCC4)cc3)c2)nc1	-0.39	5.23	3.03	3.23	-0.68	3.83	4.03	0.65	-0.75	6.57	4.37	5.95	7.16	8.84	6.57	6.13	4.06	2.06	3.63	-0.64
